Source: PubChem BioAssay (NCATS)
Records with an inconclusive call do not appear. A call without a number means that no potency is given here. Calls of active or inactive are those of the source. The call rests on the fitted dose curve; in most records, active means well fitted curve in the direction sought with a large enough effect; inconclusive means small, poorly fitted or top-dose-only effect, or another doubt; inactive means no such curve, though single readings can be large; an effect the other way counts as inactive or inconclusive.

Assays:
[1] = SW1088 Cancer Cell Toxicity qHTS against the NCATS CANVASS Library (AID 1347350); conditions: SW1088 viability, CellTiter-Glo luminescence, 72 h; series mostly up to 38.3 µM; further: nearly all actives have a fitted effect of over 75% in size; further: potency means the concentration at half of the fitted maximal effect
In short: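 Bortezomib titration and single-dose wells served as plate controls. Test compounds, 11 points, acted on 1000 cells/well for 72 h at 37 degrees C; CellTiter-Glo luminescence quantified remaining viable cells.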

[2] = HEK293 18hr Apoptosis Induction qHTS against the NCATS CANVASS Library (AID 1347357); conditions: HEK293 caspase-3/7 Caspase-Glo luminescence; series mostly up to 46.1 µM; further: potency means the concentration at half of the fitted maximal effect
In short: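 Cells seeded at 500/well in DMEM + 10% FBS. Compounds pinned, 11 concentrations. 18 h, 37 degrees C/5% CO2. Caspase-Glo 3/7 added, 15 min RT dark, luminescence read.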

[3] = HPAF-II 12hr Apoptosis Induction qHTS against the NCATS CANVASS Library (AID 1347358); conditions: HPAF-II caspase-3/7 Caspase-Glo luminescence; series mostly up to 46.1 µM
In short: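 HPAF-II cells, 500/well in DMEM + 10% FBS, exposed 12 hours at 37 degrees C to compound (11-point). Caspase-Glo 3/7 added for 15 min at room temperature; luminescence reflects caspase-3/7 activity.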

[4] = HEK293 24hr Apoptosis Induction qHTS against the NCATS CANVASS Library (AID 1347359); conditions: HEK293 caspase-3/7 activation, Caspase-Glo luminescence; series mostly up to 46.1 µM; further: potency means the concentration at half of the fitted maximal effect
In short: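 Caspase-3/7 activation measured as luminescence from the DEVD-based Caspase-Glo reagent, 15 min at room temperature, following 24-hour compound treatment of HEK293 cells.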

[5] = HPAF-II 18hr Apoptosis Induction qHTS against the NCATS CANVASS Library (AID 1347360); conditions: HPAF-II caspase-3/7 luminescence; series mostly up to 46.1 µM
In short: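 Seed HPAF-II cells at 500/well in DMEM + 10% FBS, pin-transfer compounds, incubate 18 hours at 37 degrees C/5% CO2, add Caspase-Glo 3/7 reagent, wait 15 min, read luminescence.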

[6] = HEK293 12hr Apoptosis Induction qHTS against the NCATS CANVASS Library (AID 1347361); conditions: HEK293 caspase-3/7 Caspase-Glo luminescence; series mostly up to 46.1 µM
In short: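 Cells are seeded, dosed with an 11-point compound series and incubated 12 hours. Caspase-3/7 activity is detected by luminescent DEVD-substrate reagent after 15 minutes at room temperature.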

[7] = target: Luciferin 4-monooxygenase (Photinus pyralis) (UniProt P08659); assay: Firefly luciferase counterscreen qHTS: Assay Interference Panel against the NCATS CANVASS Library (AID 1347363); conditions: purified firefly luciferase, luminescence inhibition, 5 min; series mostly up to 57.5 µM; further: potency means the concentration at half of the fitted maximal effect
Chain of Luciferin 4-monooxygenase (Photinus pyralis) (P08659 whole entry, looked up): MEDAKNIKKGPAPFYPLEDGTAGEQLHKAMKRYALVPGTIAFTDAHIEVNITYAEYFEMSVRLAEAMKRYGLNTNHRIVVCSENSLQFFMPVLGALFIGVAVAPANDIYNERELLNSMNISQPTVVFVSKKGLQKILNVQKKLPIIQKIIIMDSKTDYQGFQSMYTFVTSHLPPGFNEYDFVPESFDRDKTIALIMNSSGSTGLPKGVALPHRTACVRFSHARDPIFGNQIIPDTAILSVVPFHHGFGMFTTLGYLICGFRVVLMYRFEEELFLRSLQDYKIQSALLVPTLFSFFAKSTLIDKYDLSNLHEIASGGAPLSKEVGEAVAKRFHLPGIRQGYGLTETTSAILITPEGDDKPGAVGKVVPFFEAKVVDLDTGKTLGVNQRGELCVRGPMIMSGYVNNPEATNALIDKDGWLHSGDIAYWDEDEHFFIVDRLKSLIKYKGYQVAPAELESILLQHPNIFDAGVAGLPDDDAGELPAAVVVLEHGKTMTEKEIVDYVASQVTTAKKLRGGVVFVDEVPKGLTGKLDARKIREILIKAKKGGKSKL
In short: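 Luminescence inhibition readout: compounds (11-point qHTS) sat 15 min at room temperature with substrate mix (0.013 mM luciferin and ATP), then firefly luciferase was added and signal read 5 min later.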

[8] = KB-3-1 Cancer Cell Toxicity qHTS against the NCATS CANVASS Library (AID 1347366); conditions: KB-3-1 viability, CellTiter-Glo luminescence, 72 h; series mostly up to 46.1 µM; further: nearly all actives have a fitted effect of over 75% in size; further: potency means the concentration at half of the fitted maximal effect
In short: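 Luminescence from CellTiter-Glo (10 min, room temperature) measured KB-3-1 viability after 72 hr compound exposure at 37C. Cells were seeded at 500/well and tested in an 11-point series.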

[9] = G06 Cancer Cell Toxicity qHTS against the NCATS CANVASS Library (AID 1347368); conditions: G06 dog glioma cells, viability ATP luminescence, 72 h; series mostly up to 46.1 µM; further: nearly all actives have a fitted effect of over 60% in size; further: potency means the concentration at half of the fitted maximal effect
In short: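 G06 dog glioma cells, 500 per well, exposed 72 hr at 37C, 5% CO2 to compounds in an 11-point series. Cytotoxicity read as ATP content by CellTiterGlo luminescence.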

[10] = MCF7 Cancer Cell Toxicity qHTS against the NCATS CANVASS Library (AID 1347369); conditions: MCF7 viability, ATP luminescence (CellTiter-Glo), 72 h; series mostly up to 46 µM; further: potency means the concentration at half of the fitted maximal effect
In short: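 Cells seeded at 500/well, then compound pinned. Plates incubated 72 hr at 37C, 5% CO2. CellTiterGlo added; luminescence read.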

[11] = J3T Cancer Cell Toxicity qHTS against the NCATS CANVASS Library (AID 1347371); conditions: J3T dog glioma viability, ATP luminescence, 72 h; series mostly up to 46.1 µM; further: potency means the concentration at half of the fitted maximal effect
In short: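 J3T dog glioma cells, 500 per well, treated 72 h at 37C with compounds (11-point qHTS); viability from ATP content by CellTiterGlo luminescence; bortezomib titration as control.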

[12] = target: Nuclear receptor subfamily 1 group I member 3 (Homo sapiens) (UniProt Q14994); assay: qHTS for Constitutive Androstane Receptor (CAR) Antagonist screened against the NCATS CANVASS Library (AID 1347372); conditions: HepG2-hCAR-CYP2B6 luciferase, CITCO-stimulated antagonist mode; series mostly up to 46.1 µM; further: potency means the concentration at half of the fitted maximal effect
Chain of Nuclear receptor subfamily 1 group I member 3 (Homo sapiens) (Q14994 whole entry, looked up): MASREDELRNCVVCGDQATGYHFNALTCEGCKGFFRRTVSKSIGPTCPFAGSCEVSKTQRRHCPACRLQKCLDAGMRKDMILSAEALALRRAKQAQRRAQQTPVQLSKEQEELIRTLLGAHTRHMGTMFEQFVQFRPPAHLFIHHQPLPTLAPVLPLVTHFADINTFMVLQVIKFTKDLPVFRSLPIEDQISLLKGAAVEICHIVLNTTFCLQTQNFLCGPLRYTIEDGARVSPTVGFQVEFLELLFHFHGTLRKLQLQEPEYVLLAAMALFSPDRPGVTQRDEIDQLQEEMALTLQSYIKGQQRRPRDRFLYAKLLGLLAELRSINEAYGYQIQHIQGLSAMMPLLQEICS
In short: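 HepG2-CYP2B6-hCAR double-stable cells plated, 4hr attach; cpd pin-transferred; CITCO 50 nM final; 24hr 37C/5% CO2; CellTiter-Fluor 1hr (fluorescence), then ONE-Glo luminescence.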

[13] = target: Nuclear receptor subfamily 1 group I member 3 (Homo sapiens) (UniProt Q14994); assay: qHTS for Constitutive Androstane Receptor (CAR) Agonist screened against the NCATS CANVASS Library (AID 1347373); conditions: HepG2-hCAR-CYP2B6 luciferase reporter, ONE-Glo luminescence; series mostly up to 46.1 µM;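 further: every well also contained 1.5 µM PK11195 alongside the test compound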; further: potency means the concentration at half of the fitted maximal effect
In short: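 HepG2 cells stably carrying hCAR and a CYP2B6-2.2kb luciferase reporter, treated 24hr at 37C with compounds plus 1.5uM PK11195; activation by ONE-Glo luminescence, viability by CellTiter-Fluor.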

[14] = 10-beta competent E. coli microbial cell viability qHTS against the NCATS CANVASS Library (AID 1347376); conditions: E. coli 10-beta viability, BacTiter-Glo ATP luminescence, overnight; series mostly up to 46.1 µM
In short: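 10-beta competent E. coli (0.2 OD) were exposed overnight at 37C to compounds in an 11-point series. Viability was read as ATP-dependent BacTiter-Glo luminescence after 20 min at room temperature.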

[15] = DH5-alpha competent E. coli microbial cell viability qHTS against the NCATS CANVASS Library (AID 1347377); conditions: BacTiter-Glo ATP luminescence, overnight; series mostly up to 46.1 µM
In short: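 DH5-alpha E. coli suspension was exposed to an 11-point compound series overnight at 37 °C. Viable cells quantified by ATP luminescence (BacTiter-Glo) after 20 min at room temperature.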

[16] = qHTS for H2AX Agonists against the NCATS CANVASS Library (AID 1347378); conditions: CHO-K1 H2AX phosphorylation, HTRF TR-FRET, 3 h; series mostly up to 76.9 µM;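 further: phospho-H2AX S139 level in CHO-K1 lysates by TR-FRET emission ratio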
In short: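 CHO-K1, 1000 cells/well, o/n 37C; cpd several conc, 3 hr 37C, 0.76% DMSO; lyse 30 min RT; cryptate anti-pH2AX(S139) + d2 anti-H2AX, 24 hr RT; HTRF 665/620.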

[17] = qHTS for Inflammasome Signaling Inhibitors: IL-1-beta AlphaLISA screen against the NCATS CANVASS Library (AID 1347379); conditions: THP-1 LPS/ATP, IL-1B AlphaLISA secretion, 16 h; series mostly up to 57.5 µM;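 further: human THP-1 cells primed with LPS then triggered with ATP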
In short: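 THP-1 cells pretreated 1 hr with compound (up to 57.5 uM final), then stimulated with LPS (250 ng/mL final) and ATP (1.25 mM final). Secreted IL-1B measured by AlphaLISA after 16 hr; glyburide as positive control.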

[18] = Inflammasome Signaling qHTS Counterscreen: IL-1-beta AlphaLISA counterscreen against the NCATS CANVASS Library (AID 1347381); conditions: Purified IL-1beta AlphaLISA signal interference counterscreen; series mostly up to 57.5 µM;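 further: cell-free check with purified IL-1β in medium and no THP-1 cells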
In short: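 Cell-free interference check: compounds added to medium spiked with 4 pg purified IL-1β. Anti-IL-1β acceptor beads (6 ug/mL) with 0.6 nM biotinylated antibody added for 1 h at RT, then streptavidin donor beads (24 ug/mL) for 30 min in the dark. AlphaLISA read at 680/615 nm.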

[19] = qHTS assay for small molecule disruptors of mitochondrial membrane potential screened against the NCATS CANVASS Library (AID 1347389); conditions: HepG2 mitochondrial membrane potential, m-MPI red/green ratio, 1.5 h; series mostly up to 46.1 µM; further: nearly all actives have a fitted effect of over 60% in size; further: potency means the concentration at half of the fitted maximal effect
In short: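 HepG2 cells (2,000/well) plated overnight, then exposed to compounds in 11-point qHTS series for 1 h at 37C before 30 min Mito-MPS dye; depolarization read as fall in red aggregate (590 nm) to green monomer (535 nm) fluorescence.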

[20] = qHTS for inhibitors of Wild type Zika virus screened against the NCATS CANVASS Library (AID 1347396); conditions: Vero cells, Zika virus CPE, CellTiter-Glo, 72 h; series mostly up to 45.9 µM;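 further: ATP luminescence of surviving cells so rescue from viral cell killing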
In short: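 Vero 766 cells, 1000/well, o/n attach; cpds pin-transferred (11-pt qHTS); WT Zika added; 72 h, 37C, 5% CO2; CellTiter Glo lumi. Uninfected + vehicle = 100% inhibition.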

SMILES	Potency [1]	Potency [2]	Potency [3]	Potency [4]	Potency [5]	outcome [6]	Potency [7]	Potency [8]	Potency [9]	Potency [10]	Potency [11]	Potency [12]	Potency [13]	outcome [14]	outcome [15]	Potency [16]	Potency [17]	outcome [18]	Potency [19]	outcome [20]
[C-]#[N+][C@@]12C(=O)[C@@H]3[C@@H](O[C@@]4(C(=O)N(C)c5cccc1c54)C3(C)C)C(=O)[C@@]2(C)C=C	inactive	inactive	inactive	inactive	inactive	inactive	inactive	inactive	inactive	inactive	inactive	inactive	inactive	inactive	inactive	inactive	inactive	inactive		
CO[C@@H](C[C@@H](C)[C@@H](O)/C=C/C=C/CNC(=O)C(C)(C)[C@H](O)\C(C)=C/C=C\C=C\Cc1cnco1)[C@]1(O)[C@@H](C)C(=O)N(C)[C@@]12COC2=O	inactive	inactive	inactive	inactive	inactive	inactive	inactive	inactive	inactive	inactive	inactive	inactive	inactive	inactive	inactive	inactive	inactive	inactive	inactive	inactive
C=C(C)C(=O)O[C@H]1C[C@@]2(C)OC(=CC2=O)/C(C)=C\[C@H]2OC(=O)C(=C)[C@H]12	6.68 µM (active)	2.96 µM (active)	inactive	2.96 µM (active)	inactive		inactive	3.32 µM (active)	2.09 µM (active)	4.16 µM (active)	1.66 µM (active)	11.7 µM (active)	inactive	inactive	inactive		1.37 µM (active)	inactive	18.6 µM (active)	
C[C@@]12C[C@@H](C[C@@H]3C(=O)O[C@@H](c4ccoc4)[C@H](OC(=O)c4ccccc4)[C@@H]31)OC2=O	inactive	inactive	inactive	inactive	inactive	inactive	inactive	inactive	inactive	inactive	inactive	inactive	inactive	inactive	inactive	inactive	inactive	inactive	inactive	inactive
COc1ccc([C@@H]2c3cc4c(cc3C(=O)[C@H](C)C2C)OCO4)cc1OC (stereo not given in full)	inactive	inactive	inactive	inactive	inactive	inactive	inactive		inactive	inactive	inactive	inactive	inactive	inactive	inactive	inactive	inactive	inactive	inactive	inactive
O=Cc1ccc2n1C[C@]1(C[C@H](O)[C@@H](CO)O1)OC2	inactive	inactive	inactive	inactive	inactive	inactive	inactive	inactive	inactive	inactive	inactive	inactive	inactive	inactive	inactive	inactive	inactive	inactive	inactive	inactive
COc1ccc([C@@H]2c3cc4c(cc3C[C@H](C)C2C)OCO4)cc1OC (stereo not given in full)		inactive	inactive	inactive	inactive	inactive	inactive			inactive	inactive	inactive	inactive	inactive	inactive	inactive	inactive	inactive		inactive
CC1(C)CC[C@]2(CO)CC[C@]3(C)C(=CCC4[C@@]5(C)CC[C@H](O)C(C)(C)C5CC[C@]43C)C2C1 (stereo not given in full)	inactive	inactive	inactive	inactive	inactive	inactive	inactive	inactive	inactive	inactive	inactive	inactive	inactive	inactive	inactive	inactive	inactive	inactive	inactive	inactive
O=C1CC(c2ccc(O)cc2)Oc2ccccc21 (stereo not given)	inactive	inactive	inactive	inactive	inactive	inactive	5.44 µM (active)	inactive		inactive	inactive	inactive	23.4 µM (active)			inactive		inactive	14.8 µM (active)	inactive
C=C[C@@]1(C)CC[C@@H]([C@H](C)C(C)=O)O1	inactive	inactive	inactive	inactive	inactive	inactive	inactive	inactive	inactive	inactive	inactive	inactive	inactive	inactive	inactive	inactive	inactive	inactive	inactive	inactive
O=C1CC(c2ccc(O)cc2)Oc2cc(O)cc(O)c21 (stereo not given)	inactive	inactive	inactive	inactive	inactive	inactive	inactive	inactive	inactive	inactive	inactive	inactive	inactive	inactive	inactive	inactive	inactive	inactive		inactive
CN1C(=O)C(=O)N2C(=C[C@]3(c4c[nH]c5ccccc45)c4ccccc4N[C@H]23)C1=O	inactive	inactive	inactive	inactive	inactive	inactive	inactive	inactive	inactive	inactive	inactive	inactive	inactive	inactive	inactive	inactive	inactive	inactive	inactive	inactive
